Measurements taken from PubChem BioAssay AID1468 (National Center for Advancing Translational Sciences (NCATS), 2008).
Hit rate of the full screen: of about 280,000 compounds, about 1,100 (0.39%) were called active. Inconclusive results (about 7%) are left out. What follows is part of a selection rich in actives, with near analogues and random picks from the rest. A number with no mark means an inactive call. Calls come from the whole dose curve; as a rule, active = well fitted inhibition curve with a large enough effect; inconclusive = small, poorly fitted or top-dose-only effect, or effect the other way; inactive = flat fitted curve, though single readings scatter.

molecular target: Microtubule-associated protein tau (Homo sapiens) (UniProt P10636); assay: qHTS for Inhibitors of Tau Fibril Formation, Fluorescence Polarization; conditions: K18 P301L tau heparin fibrillization, Alexa594 FP, 6 h; series mostly up to 57.7 µM; activity, negative = inhibition: at the top concentration; note: nearly all actives have a fitted effect of over 55% in size
From the text: NIH Molecular Libraries Probe Production Network [MLPCN]
NIH Chemical Genomics Center [NCGC]
Assay Provider: Carlo Ballatore, University of Pennsylvania
The microtubule-associated protein tau is an abundant protein in the axons of neurons that stabilizes microtubules. With its ability to modulate microtubule dynamics, tau contributes directly or indirectly, to key structural and regulatory cellular functions. Particularly important is the influence tau exerts on axonal transport, which allows signaling molecules, trophic factors and other essential cellular constituents to travel along the axons. Under pathological conditions, tau becomes sequestered into insoluble aggregates called neurofibrillary tangles. This phenomenon is believed to have pathological consequences by promoting axonal transport deficits that ultimately lead to synaptic dysfunction and neuronal loss. To identify inhibitors of tau aggregation, a heparin-induced tau fibril formation assay was used that employed a recombinantly expressed fragment of tau, K18 (Q242-E372), bearing a P301L mutation (Gustke et al. 1994; Hong et al. 1998).
Gustke, N., B. Trinczek, et al. (1994). "Domains of tau protein and interactions with microtubules." Biochemistry 33(32): 9511-22.
Hong, M., V. Zhukareva, et al. (1998).
Li, W. and V. M. Lee (2006). "Characterization of two VQIXXK motifs for tau fibrillization in vitro." Biochemistry 45(51): 15692-701.
von Bergen, M., S. Barghorn, et al. (2001). "Mutations of tau protein in frontotemporal dementia promote aggregation of paired helical filaments by enhancing local beta-structure." J Biol Chem 276(51): 48165-74.
NCGC Assay Protocol Summary:
For screening, 2 uL/well human K18 P301L (15 uM unlabeled and 0.24 uM Alexa 594-labeled tau final concentrations) in reagent buffer (100 mM sodium acetate pH 7) was dispensed into black solid 1536-well plates (Grenier) using a solenoid-based dispenser. Following transfer of 23 nL compound or DMSO vehicle by a pin tool, 2 uL/well heparin (20 uM final concentration) in reagent buffer was added and the plate centrifuged 15 s at 1000 RPM. Plates were incubated 6 hr at 37 C and then 1 uL/well ThT (30 uM final concentration) was added. After a 1 hr ambient incubation, the plates were read by an Envision (Perkin Elmer) to monitor Alexa 594 FP (555 nm excitation and 632 nm emission).
Keywords: NIH Roadmap, MLPCN, MLI, MLSMR, NCGC, qHTS, tau, tauopathies, Alzheimer's disease, fibril, neurodegeneration, aggregation
% is set by controls: 0 for no effect and ±100 for the full control effect; potency is the fitted concentration of half-maximal effect.

Sequence of Microtubule-associated protein tau (Homo sapiens) (P10636 561-689 P618L limits assumed): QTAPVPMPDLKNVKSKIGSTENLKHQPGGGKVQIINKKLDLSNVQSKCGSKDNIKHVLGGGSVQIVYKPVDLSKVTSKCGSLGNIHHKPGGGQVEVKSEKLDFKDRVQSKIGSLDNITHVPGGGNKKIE

Row | SMILES | activity, negative = inhibition [%] | Potency
1 | Cc1cc(C)c2sc(NC(=O)c3ccc(S(=O)(=O)N4CCCC4)cc3)nc2c1 | -16.1 | –
2 | CC/C(O)=N\S(=O)(=O)c1ccc(N=NN(C)C)cc1 | 1.65 | –
3 | CCc1ccc(-c2cc(C(=O)NCc3ccco3)c3ccccc3n2)s1 | – | 28.2 µM (active)
4 | COc1ccc2c(Sc3ccc(C)cc3)c(C(=O)NC(C)c3ccccc3)[nH]c2c1 (centres undefined) | 1.38 | –
5 | NS(=O)(=O)c1ccc(CCNC(=O)Nc2ccc(Cl)cc2)cc1 | -2.66 | –
6 | COc1cccc(Nc2nc3ccccc3c3nncn23)c1 | -14.4 | –
7 | Cc1nn(C)c2c1c(C(F)(F)F)cc(=O)n2C(C)C(=O)NCc1ccc(Cl)cc1 (centres undefined) | 8.26 | –
8 | COc1ccc(C2CC(=O)N(Cc3ccccc3C)c3c2c(C)nn3-c2nc(C)cc(C)n2)c(OC)c1 (centres undefined) | 5.46 | –
9 | Cc1cc(Nc2ccccc2)nc(N)n1 | 2.32 | –
10 | O=C(CSc1nnnn1-c1ccc(O)cc1)c1ccc(F)cc1 | -6.29 | –
11 | CCC(C)(C)NC(=O)C1c2ccccc2Oc2ccccc21 | -3.37 | –
12 | COc1ccccc1/C=C/c1nc(C#N)c(NC(C)c2ccccc2)o1 (centres undefined) | 9.42 | –
13 | COc1ccc(-c2csc(NC3OC(=O)c4ccccc43)n2)cc1 (centres undefined) | -9.14 | –
14 | CSc1ncc(Cl)c(C(=O)Nc2ccc(S(=O)(=O)N3CCCC(C)C3)cc2)n1 (centres undefined) | -18 | –
15 | CC(=O)c1cccc(NC(=O)c2nc(-c3ccccc3)n(-c3cccc(C)c3)n2)c1 | -7.49 | –
16 | CCOC(=O)c1ccc(NC(=O)CSc2nc3c([nH]c4ccccc43)c(=O)n2C)cc1 | 6.83 | –
17 | O=C(NCCOc1ccccc1F)Nc1ccc(Br)cc1 | -10.5 | –
18 | CCOc1ccc2nc(Nc3nc4ccc(NC(C)=O)cc4s3)sc2c1 | 17.7 | –
19 | COc1cccc(Nc2nc(N)c([N+](=O)[O-])c(NCc3ccco3)n2)c1 | – | 3.16 µM (active)
20 | Cn1sc(=O)c2cc(S(=O)(=O)NC3CC3)ccc21 | – | 28.2 µM (active)
21 | CCOC(=O)c1cccc(NS(=O)(=O)c2cc(-c3cnc(C)o3)ccc2OC)c1 | -6.24 | –
22 | CC(C)C[C@H](NC(=O)Nc1cccc(C(F)(F)F)c1)C(=O)O | 2.26 | –
23 | Cc1ccc(OCCSc2nc3ccc(NC(=O)COc4ccc(C)cc4)cc3s2)cc1 | 1.12 | –
24 | Cc1ccc(Cn2c(=O)n(CCCC(=O)NCc3ccccc3Cl)c(=O)c3ccccc32)cc1 | -9.9 | –
25 | COc1ccc(Cl)cc1NC(=O)C(C)Sc1nc2c(c(=O)[nH]1)CCCC2 (centres undefined) | -9.47 | –

Row | SMILES | activity, negative = inhibition [%] | Potency
26 | COc1ccc(Cn2c(=O)c3oc4ccccc4c3n(CC(=O)Nc3ccc(F)cc3F)c2=O)cc1 | -17.2 | –
27 | O=C(Nc1nnc(SCc2ccccc2)s1)c1ccco1 | -10.1 | –
28 | O=C(Nc1ccc2ccccc2c1)Nc1ccc2snnc2c1 | – | 11.2 µM (active)
29 | CC1=C/C(=N\S(=O)(=O)c2ccccc2)C(C(C)C)=CC1=O | -2.92 | –
30 | CCc1ccccc1NC(=O)N1CCN(C(=O)c2nsc3ccccc23)CC1 | -1.92 | –
31 | COc1ccc2[nH]cc(/C=C(/C#N)S(=O)(=O)c3ccccc3)c2c1 | – | 28.2 µM (active)
32 | O=C(Cn1c(-c2cccs2)cc2ccccc21)NCCc1ccc(Cl)cc1 | -7.69 | –
33 | COc1ccc(NS(=O)(=O)c2ccc(Oc3c(C#N)cccc3C#N)cc2)cc1 | -8.14 | –
34 | COc1ccc(-c2cc(C(F)(F)F)n3nc(-c4ccccc4)cc3n2)cc1OC | -7.35 | –
35 | Cn1ccc(NC(=O)Nc2ccc(Cl)cc2)n1 | 3.56 | –
36 | O=C(Nc1ccccc1)Nc1nnc(COc2ccccc2F)s1 | – | 14.1 µM (active)
37 | COc1ccc(N(CC(=O)NCCc2ccc(Cl)cc2)S(=O)(=O)c2c(C)nn(C)c2C)cc1 | 3.88 | –
38 | CC(=O)c1ccc(N2CCN(C(=O)c3ccc4nc[nH]c4c3)CC2)cc1 | 8.33 | –
39 | CCN(CC)CC(=O)c1c[nH]c2ccc(OC)cc12 | 16.4 | –
40 | Cc1nnc(N2CCC(C(=O)Nc3ccc(F)cc3)CC2)c2nn(-c3ccc(Cl)cc3)c(C)c12 | -13.4 | –
41 | Cc1cccc(NC(=O)Nc2cccc(Oc3c(F)c(F)c(F)c(F)c3F)c2)c1 | – | 8.91 µM (active)
42 | CCOC(=O)c1cnc2[nH]c3ccccc3n2c1=O | 2.71 | –
43 | Oc1ccc2ccccc2c1C=Nc1ccccc1 | -3.62 | –
44 | Nc1ccc2nc3c(=O)[nH]c(=S)[nH]c3nc2c1 | – | 2.24 µM (active)
45 | COc1ccccc1C(=O)NCCn1cc(SCc2ccccc2Cl)c2ccccc21 | 7.76 | –
46 | Cc1ccc(NC(=O)Nc2cccc(C(F)(F)F)c2)nc1 | 1.19 | –
47 | CC1CCCCN1CC(=O)N1CCCc2c1c(=O)oc1ccc(OCc3ccccc3)cc21 (centres undefined) | -4.88 | –
48 | COc1ccccc1-c1nnc(SCC(N)=O)o1 | 1.99 | –
49 | N#C/C(=C\C1=C(N2CCOCC2)C(=C\c2ccccc2)/CC1)C(=O)Nc1ccccc1F | – | 25.1 µM (active)
